IL-1B inflam inh = blocks inflammasome-driven IL-1 beta release; THP-1 LPS/ATP IL-1B secretion, AlphaLISA, 16 h; active compounds read low; activity change, % at 57.5 µM; 4.7% of 360,000 active; AID 743279; in the data active = activity change below about -50%; inconclusive = mostly about -30% to -49%
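Secreted IL-1B measured by AlphaLISA bead assay after 16 h compound exposure of THP-1 cells; compounds (final up to 57.5 uM) added 1 h before LPS (250 ng/mL) and ATP (1.25 mM) stimulation; lower signal means less secretion.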
ATXN2 expr inh = inhibitors of ATXN2 expression. HEK-293 ATXN2-luciferase reporter, luminescence, 24 h. Potency, µM (series often up to 57 µM), hits mostly inhibitors. 0.72% of 360,000 active. AID 1745845; also: nearly all actives have a fitted effect of over 55% in size
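ATXN2-luciferase reporter cells (luciferase flanked by upstream and downstream ATXN2 gene portions) were treated 24 h at 37 °C with compounds at up to 57 uM. SteadyGlo luminescence gave expression; GF-AFC fluorescence gave viability.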
TGFb inhibitor = TGF-b pathway inhibition; HepG2 CAGA-GFP TGF-b/SMAD3 reporter, GFP fluorescence, 18 h; TGF-beta stimulated, 500 pg/mL final; Potency, µM (highest dose often 46.1 µM), most hits filed as inhibitors; AID 588855; 1.2% of 410,000 active; also: nearly all actives have a fitted effect of over 65% in size
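Read-out: total well GFP (ex488/em500-530) summed from mean per-cell fluorescence. Cells: HEPG2 CAGA-GFP, 1% FBS DMEM, 18 h at 37 degrees C with 500 pg/mL final TGF-beta. Unstimulated wells served as the full-inhibition control; stimulated DMSO wells = 0%.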
HepG2 tox-1 = counter-screen for TGF-b inhibitors: cytotoxicity in HepG2 cells | HepG2 CAGA-GFP viability, ATP luminescence, 18 h | Potency, µM (top dose mostly 46.1 µM), usual class: cytotoxic | 0.76% of 410,000 active
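CellTiter-Glo luminescence gave cytotoxicity after 18 hours at 37 degrees C. The cells were HepG2 CAGA-GFP in 1% FBS DMEM, stimulated with 500 pg/mL TGF-beta after compound addition. %Activity was normalised to no-cell wells (complete cell-killing) and DMSO (no toxicity), and curves were fitted and classified.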
ATXN viability = reduces viability in counter-screen for ATXN expression inhibitors. S2 cells (HEK-293 line with an ATXN2-luciferase reporter) viability, CellTiter-Fluor protease fluorescence, 24 h. Potency, µM (series often up to 56.7 µM), usual class: cytotoxic. AID 651635. 0.49% of 400,000 active; also: nearly all actives have a fitted effect of over 40% in size
TGFb confirm = confirmation of TGF-b signaling inhibitors in HepG2 reporter cells | shares compounds with TGFb inhibitor | 63% of 1,600 active | Potency, µM (doses to about 46.1 µM), actives largely listed as inhibitors | HepG2 CAGA-GFP TGF-b reporter, GFP fluorescence, 18 h; cells stimulated with TGF-beta, 500 pg/mL; also: nearly all actives have a fitted effect of over 65% in size
HepG2 tox-2 = counter-screen for TGF-b inhibitors: cytotoxicity in HepG2 cells; HepG2 CAGA-GFP viability, ATP luminescence, 18 h; cells stimulated with TGF-beta, 500 pg/mL; Potency, µM (top dose mostly 46.1 µM), usual class: inhibitors; shares compounds with TGFb inhibitor; 27% of 1,600 active; also: nearly all actives have a fitted effect of over 70% in size
TGFb CCL64 inh = TGF-b inhibition, CCL64 orthogonal assay; shares compounds with TGFb inhibitor; CCL64 CAGA-GFP reporter, TGF-b stimulated, GFP fluorescence, 18 h; Potency, µM (highest dose often 46.1 µM), hits mostly inhibitors; 41% of 1,600 active; also: nearly all actives have a fitted effect of over 65% in size
COP TGFb inh = blocks TGF-b signaling in HepG2 COP reporter. HepG2 COP-GFP TGF-b reporter, GFP fluorescence, 18 h; cells stimulated by added recombinant TGF-beta. shares compounds with TGFb inhibitor. Potency, µM (doses to about 46.1 µM), usual class: inhibitors. 3% of 1,600 active. AID 720537; also: nearly all actives have a fitted effect of over 70% in size
Numbers stand for hits; - = inactive; ? = inconclusive; . = no result shown. Hits are enriched below; roughly 5.7% of the tested compounds scored in any of these assays. Unless noted, calls follow the shape of the dose curve; as a rule, active = well fitted curve in the direction sought with a large enough effect; inconclusive = small, poorly fitted or top-dose-only effect, or another doubt; inactive = no such curve, though single readings can be large; an effect the other way counts as inactive or inconclusive.

SMILES	IL-1B inflam inh	ATXN2 expr inh	TGFb inhibitor	HepG2 tox-1	ATXN viability	TGFb confirm	HepG2 tox-2	TGFb CCL64 inh	COP TGFb inh
C(=C\c1ccccc1)/CN1CCN(C(c2nnnn2C2CCCC2)C2CC2)CC1 (centres undefined)	-	-	7.94µM	-	?	?	-	-	-
Cc1ccc(NC(=O)c2ccc3c(O)c(S(=O)(=O)c4ccc(Cl)cc4)c(=O)[nH]c3c2)cc1	.	-	-	-	-	.	.	.	.
COc1ccc(NC(=O)CCN2C(=O)c3ccccc3C2=O)c(OC)c1	-	-	-	-	-	.	.	.	.
CCN(CC)CCSc1nnc2c3cc(F)ccc3n(C)c2n1	.	-	-	-	-	.	.	.	.
Cc1ccc(NC(=O)Nc2nnc(N(C)Cc3ccccc3)s2)c(C)c1	.	.	-	-	.	.	.	.	.
O=C(Nc1ccc(F)cc1Cl)C1Cc2ccccc2N1C(=O)c1ccccc1 (centres undefined)	.	-	-	-	-	.	.	.	.
Cc1c(C(=O)NCC(C)(C)N2CCOCC2)cnn1-c1nccc(-c2cccs2)n1	.	.	.	.	-	.	.	.	.
COCCNc1nc(NCc2ccccc2)nc2ccsc12	-	-	2.51µM	-	-	3.66µM	?	4.11µM	-
COc1ccc(C)cc1N=Nc1ccc(O)c2ncccc12	-	.	7.1µM	-	-	6.5µM	-	2.3µM	-
COc1cc(/C=C/C(=O)c2ccc([N+](=O)[O-])o2)ccc1O	-60.1	?	1.12µM	-	3.55µM	4.11µM	8.2µM	2.91µM	?
COc1cccc2c1Oc1ncccc1N(C(=O)CCC(=O)NCc1ccc(N(C)C)cc1)C2	.	-	-	-	-	.	.	.	.
COC(=O)c1ccc(CN2C[C@H](Sc3ccccn3)C[C@H]2C(=O)N(C)C)cc1	.	.	.	.	-	.	.	.	.
Cc1cccc(CN2C(=O)NC(c3ccccc3)(c3ccccc3)C2=O)c1	-	?	22.4µM	-	-	?	?	?	-
CCOC(=O)CNC(=O)CSc1nnc(Cn2c(=O)sc3ccccc32)n1-c1ccccc1C	-94	-	?	-	-	?	-	-	-
Cc1noc(C)c1S(=O)(=O)N1CCCC(C(=O)Nc2ccc(C(C)C)cc2)C1 (centres undefined)	.	-	-	-	-	.	.	.	.
O=C(COC(=O)c1ccccc1OCc1cccc(Br)c1)Nc1ccc(Br)cc1	.	.	-	-	.	.	.	.	.
Cc1cc(C)cc(N(CC(=O)NCCSc2ccccn2)S(=O)(=O)c2ccccc2)c1	-	-	-	-	-	.	.	.	.
COc1cc2cc(CNc3ccc(C)cc3)c(=O)n(CC(=O)Nc3ccc(F)cc3F)c2cc1OC	.	.	-	-	.	.	.	.	.
Cc1cccc(C)c1OCC(=O)Nc1oc(-c2ccccc2)c(-c2ccccc2)c1C#N	-	-	13µM	-	-	?	?	?	-
Cc1cc(C)n2nc(CNC(=O)c3cccc(Cl)c3)nc2n1	.	.	-	-	.	.	.	.	.

From PubChem BioAssay
